The nature of assay [1]: inhibitors of TNFa-induced NFkB p65 translocation, primary screen, imaging, HUVEC, MLSMR starter and 10KST1 sets (AID 438;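 active means inhibition above 20% together with a positive visual image hit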;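 further: compound added about 3h40 before a 20 min TNFalpha stimulation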;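 on inhibition: signal is the nuclear over cytoplasmic p65 intensity ratio per well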). The conditions noted are these: HUVEC TNFa-induced p65 nuclear translocation; cell count: measured here: nuclei count (cytotoxicity indicator), at 2.08 µM; inhibition: at 2 µM, stronger effect = higher value, 0% TNFa-plus-vehicle, 100% no-TNFa wells.
Assay [2] is described as follows: inhibitors of mutant huntingtin aggregation, primary screen, imaging, exon1htt(103Q)mCFP cells, high-content imaging (AID 483;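 active means visual image review flags a hit and inhibition of aggregation exceeds 20%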;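 further: compound exposure lasted 3 days before fixation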;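 on nuclei count: percent of the per-plate median nuclei count of sample wells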). The conditions noted are these: exon1htt(103Q)mCFP cell line, aggregate imaging, at 2 µM; inhibition of aggregation: stronger effect = higher value; nuclei count: measured here: cell count, toxicity.
The nature of assay [3]: inhibitors of E-selectin induction by TNFa, primary screen, imaging, HUVEC, immunofluorescence, MLSMR starter and 10KST1 sets (AID 487).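 On inhibition: signal is fraction of cell area covered by stained E-selectin grains.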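 On nuclei count: 100% = median nuclei count of all wells on the same plate.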 The conditions noted are these: HUVEC TNFalpha-induced E-selectin immunofluorescence imaging, at 2 µM; inhibition: stronger effect = higher value; nuclei count: measured here: cell number, toxicity.
For assay [4], the target named is Voltage-gated potassium channel subunit beta-2 (Rattus norvegicus) (UniProt P62483). The assay can be described thus: KvBeta enzyme negative modulators, primary screen, biochemical, NADPH fluorescence (AID 622;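 active means fluorescence slope higher than the sample average by over 3 SD, cut at about -0.22 in these data, passing the limit was not always enough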;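 further: slope of raw intensity against log time taken from 70 to 1610 s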). The conditions noted are these: recombinant KvBeta, 4-cyanobenzaldehyde reduction, at 10 µM, stronger effect = higher value.
Voltage-gated potassium channel subunit beta-2 (Rattus norvegicus), sequence (P62483 whole entry, looked up): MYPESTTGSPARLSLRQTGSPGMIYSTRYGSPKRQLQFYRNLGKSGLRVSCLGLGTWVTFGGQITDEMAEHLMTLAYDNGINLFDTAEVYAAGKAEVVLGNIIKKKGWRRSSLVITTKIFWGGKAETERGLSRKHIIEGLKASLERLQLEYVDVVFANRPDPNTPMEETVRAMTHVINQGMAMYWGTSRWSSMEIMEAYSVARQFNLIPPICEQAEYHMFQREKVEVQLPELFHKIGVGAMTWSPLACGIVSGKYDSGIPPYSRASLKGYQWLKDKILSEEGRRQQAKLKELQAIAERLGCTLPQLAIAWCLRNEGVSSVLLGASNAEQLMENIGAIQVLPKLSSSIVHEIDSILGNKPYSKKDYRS
Assay [5] shares this target. The assay is described as follows: KvBeta positive modulators, primary screen, biochemical, NADPH fluorescence (AID 623;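 active means NADPH fluorescence slope more negative than the mean of all samples by about 3 SD, 99.7% confidence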;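 further: fluorescence intensity change per second fitted from 20 to 320 s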). The conditions noted are these: Recombinant KvBeta, NADPH fluorescence decrease slope, 10 min; at 10 µM; stronger effect = lower value.
For assay [6], the target named is Alpha-2C adrenergic receptor (Homo sapiens) (UniProt P18825). The assay is described as follows: modulators of alpha2C/GIRK thallium flux, primary screen, cell-based, HEK293 alpha2C/GIRK1/2 (AID 624;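 active means fluorescence slope after compound addition differing from the mean of all screened samples at 99.7% confidence, in either direction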;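 further: slope of fluorescence ratio to pre-addition baseline per second over 15 to 24 s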). The conditions noted are these: thallium flux BTC fluorescence, at 10 µM, actives lie on both sides.
Alpha-2C adrenergic receptor (Homo sapiens), sequence (P18825 whole entry, looked up): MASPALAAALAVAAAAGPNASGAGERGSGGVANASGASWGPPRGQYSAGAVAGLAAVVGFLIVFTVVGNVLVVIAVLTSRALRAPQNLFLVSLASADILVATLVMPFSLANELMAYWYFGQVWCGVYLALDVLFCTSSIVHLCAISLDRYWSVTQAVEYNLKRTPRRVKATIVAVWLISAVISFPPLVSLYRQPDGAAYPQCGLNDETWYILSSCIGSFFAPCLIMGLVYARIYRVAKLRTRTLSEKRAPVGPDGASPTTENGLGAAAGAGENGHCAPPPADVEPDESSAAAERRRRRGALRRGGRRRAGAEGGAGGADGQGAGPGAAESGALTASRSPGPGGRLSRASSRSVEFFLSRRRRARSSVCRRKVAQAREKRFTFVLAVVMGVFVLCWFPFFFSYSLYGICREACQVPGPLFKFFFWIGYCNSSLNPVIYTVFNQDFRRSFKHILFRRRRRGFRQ
Assay [7] can be described thus: inhibitors of Sendai virus-induced IRF3 signaling, primary screen, TLR/RLR signaling modifier project, cell-based, Sendai virus stimulus, luciferase, 10K MLSCN set (AID 602276;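 active means inhibition at or above 50% at 10 µM; inactive means inhibition below 50%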;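 further: firefly luciferase from ISG56 promoter only with Renilla not read in this screen; 0% = Sendai virus plus DMSO and 100% = medium plus DMSO without virus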). The conditions noted are these: HEK293 RL24 IRF3 luciferase reporter, at 10 µM, stronger effect = higher value. A general note: In a reporter assay the amount or activity of a reporter protein is the signal.

Assay [8] in a line: inhibitors of poly I:C-induced TLR3 signaling, primary screen, cell-based, poly I:C stimulus, luciferase, 10K MLSCN set (AID 602277;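 active means inhibition of the reporter signal at or above 50%; inactive means inhibition below 50%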). The conditions noted are these: HEK293-TLR3 RL24 IRF3 luciferase reporter, at 10 µM, stronger effect = higher value.

SMILES strings stand for the structures. Active and inactive are the calls of the source.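 How the source made its calls, unless noted: active means visually confirmed hit in the image check and inhibition above 20%; inconclusive means visually confirmed hit but inhibition not above 20%; inactive means no visual hit in the image check.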

As for `CCOC(=O)c1nc2sc3c(c2c(=O)[nH]1)CCCC3`, the cell count in assay [1] was determined as 763. Moreover, the inhibition in assay [1] is -1.6% (inactive); in assay [3], 2.7% (inactive); in assay [7], 13.1% (inactive); in assay [8], 11.2% (inactive). Also, the inhibition of aggregation in assay [2] was -9.6% (inactive). For the same molecule, the nuclei count in assay [2] is 84.3%; in assay [3], 102%. The fluorescence slope in assay [4] was -0.0445 (active). Besides, the NADPH fluorescence slope in assay [5] is -1.1e-05 (inactive). Besides, in assay [6], the slope is 0.0045 (inactive).

`O=C(Nc1ccon1)c1csc2c1CCCC2`: the cell count in assay [1] came to 332. For the same molecule, the inhibition in assay [1] was 1.2% (inactive); in assay [3] it was -52.8% (inactive); in assay [7], -0.246% (inactive); in assay [8], 11.9% (inactive). Further, the inhibition of aggregation in assay [2] was -60% (inactive). The figures for the nuclei count in assay [2] and in assay [3] were 104% and 107%, respectively. Also, in assay [4], the fluorescence slope is -0.396 (inactive). In assay [5], the NADPH fluorescence slope was -5.9e-05 (inactive). Moreover, the slope in assay [6] was 0.00515 (inactive).

For `O=C(NC1(C(=O)NC2CCCCC2)CCCCC1)c1ccc2c(c1)OCO2`, the cell count in assay [1] worked out at 578. In addition, the inhibition is 6.3% (inactive) in assay [1], -45.8% (inactive) in assay [3], 7.94% (inactive) in assay [7] and 19% (inactive) in assay [8]. Besides, the inhibition of aggregation in assay [2] was 16.2% (inactive). Besides, the nuclei count in assay [2] amounted to 96.2%; in assay [3], 91.4%. The fluorescence slope in assay [4] was -0.524 (inactive). The NADPH fluorescence slope in assay [5] is -3.1e-05 (inactive). Also, the slope in assay [6] is 0.00509 (inactive).

Consider `O=C(OCC(=O)N1CCC(Cc2ccccc2)CC1)c1ccc[nH]c1=O`, for which the cell count in assay [1] was found to be 496. Besides, the inhibition was -25.6% (inactive) in assay [1], -41.6% (inactive) in assay [3], 3.7% (inactive) in assay [7] and 6.66% (inactive) in assay [8]. Moreover, in assay [2], the inhibition of aggregation was -14.9% (inactive). In addition, the figures for the nuclei count in assay [2] and in assay [3] were 107% and 88.7%, respectively. For the same molecule, in assay [4], the fluorescence slope is -0.341 (inactive). Moreover, in assay [5], the NADPH fluorescence slope is -9.5e-06 (inactive). For the same molecule, in assay [6], the slope is 0.00527 (inactive).

With `COc1cccc(S(=O)(=O)Nc2ccc(C(=O)N3CCN(C(=O)c4ccco4)CC3)cc2)c1`, the cell count in assay [1] was 448. The inhibition in assay [1] is -3.9% (inactive); in assay [3] it was -65.5% (inactive); in assay [7] it was 8.1% (inactive); in assay [8], 7.91% (inactive). Also, the inhibition of aggregation in assay [2] was -8% (inactive). Moreover, the figures for the nuclei count in assay [2] and in assay [3] were 108% and 124%, respectively. In addition, the fluorescence slope in assay [4] was -0.507 (inactive). In addition, the NADPH fluorescence slope in assay [5] is -3.8e-05 (inactive). Also, the slope in assay [6] was 0.00603 (inactive).

`O=C(Nc1ccc(Br)cc1F)c1sccc1-n1cccc1`: the cell count in assay [1] was 616. In addition, the inhibition in assay [1] was -12.7% (inactive); in assay [3], -10.6% (inactive); in assay [7], -1.64% (inactive); in assay [8] it was -17.5% (inactive). Also, the inhibition of aggregation in assay [2] was -18.9% (inactive). In addition, the nuclei count in assay [2] was found to be 103%; in assay [3], 110%. In addition, in assay [4], the fluorescence slope was -0.397 (inactive). Further, in assay [5], the NADPH fluorescence slope was -3.4e-05 (inactive). In addition, the slope in assay [6] is 0.00385 (inactive).

Turning to `CCOc1ccc(CN2C(=O)c3ccccc3C2C(=O)NCc2cccnc2)cc1` (centres undefined), the cell count in assay [1] stood at 500. Besides, the inhibition in assay [1] was -1.1% (inactive); in assay [3], -52.5% (inactive); in assay [7] it was 8.35% (inactive); in assay [8] it was 16.9% (inactive). For the same molecule, the inhibition of aggregation in assay [2] is -9.9% (inactive). Also, the nuclei count in assay [2] was found to be 110%; in assay [3], 94.3%. For the same molecule, the fluorescence slope in assay [4] was -0.599 (inactive). In addition, the NADPH fluorescence slope in assay [5] was -1.6e-05 (inactive). In addition, the slope in assay [6] was 0.00638 (inactive).

Take `Cc1nnc(C)c2c(C)n(Cc3ccc4c(c3)OCO4)c(C)c12`: the cell count in assay [1] came to 679. Besides, the inhibition in assay [1] was 6.2% (inactive); in assay [3], -8.3% (inactive); in assay [7], -9.5% (inactive); in assay [8], -7.65% (inactive). Moreover, the inhibition of aggregation in assay [2] was 4.3% (inactive). Also, the nuclei count in assay [2] was 74.3%; in assay [3], 95.8%. The fluorescence slope in assay [4] is -0.517 (inactive). For the same molecule, in assay [5], the NADPH fluorescence slope was 4.5e-06 (inactive). In assay [6], the slope was 0.0037 (inactive).

For `CCOC(=O)CN1C(=O)C2(OCCCO2)c2ccccc21`, the cell count in assay [1] is 595. The inhibition was -18.5% (inactive) in assay [1], -39.6% (inactive) in assay [3], 1.67% (inactive) in assay [7] and 18.4% (inactive) in assay [8]. Also, the inhibition of aggregation in assay [2] was 3.3% (inactive). Further, the nuclei count came to 115% in assay [2] and 96.5% in assay [3]. The fluorescence slope in assay [4] is -0.454 (inactive). Further, in assay [5], the NADPH fluorescence slope was -0.000151 (inactive). Besides, in assay [6], the slope is 0.00617 (inactive).

For the molecule `COC(=O)CN(c1ccc(OC)cc1)S(=O)(=O)c1ccc(OC)c(OC)c1`, in assay [1], the cell count was 669. Also, the inhibition was -4.7% (inactive) in assay [1], -81.3% (inactive) in assay [3], 10.6% (inactive) in assay [7] and 23.4% (inactive) in assay [8]. Besides, the inhibition of aggregation in assay [2] is -13% (inactive). Also, the nuclei count is 106% in assay [2] and 139% in assay [3]. Moreover, the fluorescence slope in assay [4] was -0.463 (inactive). Moreover, the NADPH fluorescence slope in assay [5] was -0.000101 (inactive). Besides, the slope in assay [6] was 0.00514 (inactive).

For the molecule `CC(C)C(=O)Nc1ccc(C(=O)NCc2cccnc2)cc1`, the cell count in assay [1] was 393. Also, the inhibition was 9.4% (inactive) in assay [1], -115% (inactive) in assay [3], -10.7% (inactive) in assay [7] and -31.6% (inactive) in assay [8]. Also, the inhibition of aggregation in assay [2] is 10% (inactive). Moreover, the nuclei count in assay [2] is 102%; in assay [3] it was 109%. For the same molecule, in assay [4], the fluorescence slope was -0.598 (inactive). In addition, the NADPH fluorescence slope in assay [5] was 1.1e-05 (inactive). Further, the slope in assay [6] is 0.00588 (inactive).

`Nc1nnc(SCc2cc3c(cc2Cl)OCO3)s1`: in assay [1], the cell count is 379. For the same molecule, the inhibition in assay [1] is 7.6% (inactive); in assay [3], -30.6% (inactive); in assay [7], 0.13% (inactive); in assay [8], 9.87% (inactive). Moreover, in assay [2], the inhibition of aggregation was -3.1% (inactive). Besides, the nuclei count stood at 110% in assay [2] and 111% in assay [3]. The fluorescence slope in assay [4] is -0.477 (inactive). The NADPH fluorescence slope in assay [5] is -6.6e-05 (inactive). The slope in assay [6] is 0.00689 (inactive).

`O=[n+]1c2c(n([O-])c3c1CCCC3)CCCC2`: the cell count in assay [1] came out at 658. Moreover, the inhibition in assay [1] is 5.8% (inactive); in assay [3], 54.7% (inactive); in assay [7] it was 11.8% (inactive); in assay [8] it was 24% (inactive). For the same molecule, the inhibition of aggregation in assay [2] was -17.7% (inactive). For the same molecule, the nuclei count came to 109% in assay [2] and 75.8% in assay [3]. In addition, the fluorescence slope in assay [4] was -0.399 (inactive). For the same molecule, the NADPH fluorescence slope in assay [5] was -6.5e-05 (inactive). Besides, the slope in assay [6] was 0.00619 (inactive).

`O=C(Nc1ccc(F)cc1)N(CCCN1CCOCC1)Cc1cc2cc3c(cc2[nH]c1=O)OCO3`: the cell count in assay [1] was determined as 633. Moreover, the inhibition in assay [1] is -3% (inactive); in assay [3] it was -27.7% (inactive); in assay [7], 15.6% (inactive); in assay [8], 28.6% (inactive). Also, the inhibition of aggregation in assay [2] is -34.9% (inactive). In addition, the nuclei count was determined as 105% in assay [2] and 114% in assay [3]. In assay [4], the fluorescence slope was -0.362 (inactive). Besides, the NADPH fluorescence slope in assay [5] is -4.4e-05 (inactive). In addition, the slope in assay [6] was 0.00497 (inactive).

In general, inhibition refers to the drop in the measured response relative to a control, in per cent.

The values are drawn from PubChem BioAssay.
